Assay [1] in a line: viability loss with induced miR-34 in A549 – imaging, A549 dox-inducible miR-34, nuclei and caspase counts, primary screen (AID 1347080). To be noted: A549 miR-34 inducible, Hoechst nuclei count, 48 h.
Assay [2] is described as follows: MELAS cybrid and Rieske KO viability enhancers – cell-based, MELAS cybrids, Rieske KO mouse fibroblasts, CellTiter-Glo, primary screen (AID 1508586;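 active = mean z-score across replicates of 1.96 or higher in either the MELAS or the Rieske mutant cell line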;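 note: z relative to plate mean and SD of compound and empty wells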). The note with it: low glucose. A general note: In ATP-based viability assays light output follows the ATP content of the culture.
[3] abbreviates: stronger effect = lower value, cell number ratio, induced over uninduced.
The mark [4] stands for this setting: measured here: relative caspase fold change +Dox/-Dox.
[5] abbreviates: measured here: total cells with miR-34 induction, stronger effect = lower value.
Setting [6] is: measured here: total cells without miR-34 induction.
[7] abbreviates: MELAS cybrid survival, CellTiter-Glo 48 h, stronger effect = higher value.
The mark [8] stands for this setting: Rieske KO mouse fibroblast survival, CellTiter-Glo 72 h.

Each structure is given as a SMILES string. The source made the active and inactive calls.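 Rule for the calls, unless noted: active = compounds whose cell count with miR-34 switched on is under 0.7 times the count with it off; inactive = the rest.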
Note: test concentration not given here.

As for `OC(CC1c2ccccc2-c2cncn21)C1CCCCC1` (stereo not drawn), the fold change in assay [1] (setting [3]) was 0.992 (inactive); in assay [1] (setting [4]) it was 0.351. The results for the cell count in assay [1] (setting [5]) and in assay [1] (setting [6]) were 8340 and 8410, respectively. Moreover, the z-score is -0.436 (inactive) in assay [2] (setting [7]) and -0.0844 in assay [2] (setting [8]).

`COC(=O)C(CCCN=C(N)N)NS(=O)(=O)c1ccc(C)cc1` (stereo not drawn): the fold change was 0.92 (inactive) in assay [1] (setting [3]) and 0.589 in assay [1] (setting [4]). Also, the cell count stood at 8520 in assay [1] (setting [5]) and 9260 in assay [1] (setting [6]). For the same compound, the z-score in assay [2] (setting [7]) is -0.296 (inactive); in assay [2] (setting [8]), 0.752.

With `CN1CC[C@H](c2c(O)cc(O)c3c(=O)cc(-c4ccccc4Cl)oc23)C(O)C1` (stereo partly drawn), the fold change in assay [1] (setting [3]) is 0.938 (inactive); in assay [1] (setting [4]) it was 1.82. Moreover, the cell count in assay [1] (setting [5]) amounted to 1600; in assay [1] (setting [6]), 1700. Moreover, the z-score in assay [2] (setting [7]) is 3.42 (active); in assay [2] (setting [8]) it was -0.841.

For `Nc1nc(N)c2nc(-c3cccc(O)c3)cnc2n1`, the fold change in assay [1] (setting [3]) was 0.989 (inactive); in assay [1] (setting [4]) it was 0.893. The cell count in assay [1] (setting [5]) was 6340; in assay [1] (setting [6]), 6410. Besides, the z-score in assay [2] (setting [7]) was 1.29 (inactive); in assay [2] (setting [8]), -0.0279.

In the case of `Cc1cc(C(N)=O)ccc1-n1c(CCC(=O)O)ccc1-c1ccc(-n2ccnc2)cc1`, the fold change in assay [1] (setting [3]) is 0.953 (inactive); in assay [1] (setting [4]), 0.396. In addition, the cell count in assay [1] (setting [5]) is 9360; in assay [1] (setting [6]) it was 9820. The z-score in assay [2] (setting [7]) was -0.283 (inactive); in assay [2] (setting [8]), 0.463.

As to `O=CC(O)C(O)C(O)C(O)CO` (stereo not drawn), the fold change in assay [1] (setting [3]) was 0.892 (inactive); in assay [1] (setting [4]) it was 0.805. Also, the cell count in assay [1] (setting [5]) was 8030; in assay [1] (setting [6]), 9000. Moreover, the z-score in assay [2] (setting [7]) was -0.158 (inactive); in assay [2] (setting [8]), -0.000567.

As for `C#CCC(c1nc2cc(Cl)ccc2c(=O)n1Nc1ccccc1)N(CCCN)C(=O)c1cccc(Cl)c1F` (stereo not drawn), the fold change is 0.689 (active) in assay [1] (setting [3]) and 0.42 in assay [1] (setting [4]). Further, the cell count in assay [1] (setting [5]) came to 882; in assay [1] (setting [6]) it was 1280. The z-score is 1.61 (inactive) in assay [2] (setting [7]) and 0.152 in assay [2] (setting [8]).

With `C[C@]12C[C@@]3(O)O[C@@H](O1)[C@]1(COC(=O)c4ccccc4)[C@H]3C[C@@]12OC1OC(CO)C(O)C(O)C1O` (stereo partly drawn), the fold change in assay [1] (setting [3]) is 0.87 (inactive); in assay [1] (setting [4]) it was 0.575. Also, the cell count in assay [1] (setting [5]) was determined as 8970; in assay [1] (setting [6]), 10300. In addition, the z-score in assay [2] (setting [7]) was -0.445 (inactive); in assay [2] (setting [8]), -0.113.

Take `Cc1cccc(C)c1OCC(=O)NC(Cc1ccccc1)C(O)CC(Cc1ccccc1)NC(=O)C(C(C)C)N1CCCNC1=O` (stereo not drawn): the values for the fold change in assay [1] (setting [3]) and in assay [1] (setting [4]) were 1 (inactive) and 0.797, respectively. Also, the cell count in assay [1] (setting [5]) was found to be 6290; in assay [1] (setting [6]), 6270. In addition, the z-score is -0.513 (inactive) in assay [2] (setting [7]) and 0.0231 in assay [2] (setting [8]).

As to `CC1(C)C=C(CN2CC(=Cc3ccc(F)cc3)C(=O)C(=Cc3ccc(F)cc3)C2)C(C)(C)N1O`, the results for the fold change in assay [1] (setting [3]) and in assay [1] (setting [4]) were 0.876 (inactive) and 0.446, respectively. For the same compound, the cell count was found to be 6830 in assay [1] (setting [5]) and 7800 in assay [1] (setting [6]). Also, the z-score in assay [2] (setting [7]) is -0.493 (inactive); in assay [2] (setting [8]) it was -2.15.

In the case of `Cc1c(CN2CCN(C(=O)C(C)O)CC2)sc2c(N3CCOCC3)nc(-c3cnc(N)nc3)nc12` (stereo not drawn), the fold change in assay [1] (setting [3]) is 1.11 (inactive); in assay [1] (setting [4]), 0.549. Moreover, the cell count in assay [1] (setting [5]) is 2480; in assay [1] (setting [6]), 2230. The z-score in assay [2] (setting [7]) was 2.06 (active); in assay [2] (setting [8]) it was -2.39.

Turning to `Cc1cc(C(C)Nc2ccccc2C(=O)O)c2nc(N3CCOCC3)cc(=O)n2c1` (stereo not drawn), the fold change in assay [1] (setting [3]) was 0.956 (inactive); in assay [1] (setting [4]) it was 0.866. The cell count in assay [1] (setting [5]) is 5770; in assay [1] (setting [6]) it was 6030. Further, the z-score in assay [2] (setting [7]) is -0.296 (inactive); in assay [2] (setting [8]), -0.288.

Consider `CCN(CC)CCOC(=O)c1ccc(N)cc1Cl`, for which the fold change in assay [1] (setting [3]) is 0.9 (inactive); in assay [1] (setting [4]), 1.29. Also, the results for the cell count in assay [1] (setting [5]) and in assay [1] (setting [6]) were 9150 and 10200, respectively. Besides, the z-score in assay [2] (setting [7]) is -0.309 (inactive); in assay [2] (setting [8]) it was -0.153.

In the case of `CC(C)Oc1ccc(C(=O)NC(CNC(=O)CN(C)C)Cc2ccc(-c3cn4cccc(C(C)O)c4n3)cc2)cc1Cl` (stereo not drawn), the fold change in assay [1] (setting [3]) is 1 (inactive); in assay [1] (setting [4]), 0.389. Further, the cell count in assay [1] (setting [5]) is 1600; in assay [1] (setting [6]), 1590. Further, the z-score in assay [2] (setting [7]) was 1.36 (inactive); in assay [2] (setting [8]), -2.78.

Take `C=CC1=C(C(=O)O)N2C(=O)[C@H](NC(=O)C(=NO)c3csc(N)n3)[C@H]2SC1`: the fold change in assay [1] (setting [3]) is 0.881 (inactive); in assay [1] (setting [4]), 1.23. Further, the cell count in assay [1] (setting [5]) was determined as 7750; in assay [1] (setting [6]), 8790. Besides, the z-score is -0.382 (inactive) in assay [2] (setting [7]) and 0.812 in assay [2] (setting [8]).

For the compound `COc1c(C)c2c(c(O)c1CC=C(C)CCC(=O)O)C(=O)OC2`, the fold change in assay [1] (setting [3]) was 1.08 (inactive); in assay [1] (setting [4]), 0.86. Further, the cell count worked out at 3150 in assay [1] (setting [5]) and 2920 in assay [1] (setting [6]). The z-score in assay [2] (setting [7]) is 0.238 (inactive); in assay [2] (setting [8]) it was 0.269.

Consider `C#C[C@@]1(O)CC[C@H]2[C@@H]3CCc4cc(O)ccc4[C@@H]3CC[C@@]21C`, for which the fold change in assay [1] (setting [3]) is 0.952 (inactive); in assay [1] (setting [4]), 0.969. Further, the cell count in assay [1] (setting [5]) is 6120; in assay [1] (setting [6]), 6420. Besides, the z-score in assay [2] (setting [7]) is 0.773 (inactive); in assay [2] (setting [8]), 0.776.

In the case of `COc1ccc(NS(=O)(=O)c2sc3ccc(Cl)cc3c2C)cc1N1CCNCC1`, the results for the fold change in assay [1] (setting [3]) and in assay [1] (setting [4]) were 0.966 (inactive) and 0.423, respectively. The cell count in assay [1] (setting [5]) turned out to be 7390; in assay [1] (setting [6]) it was 7650. For the same compound, the figures for the z-score in assay [2] (setting [7]) and in assay [2] (setting [8]) were -0.345 (inactive) and -0.0807, respectively.

With `COC(=O)[C@]12CCC(C)(C)C[C@@H]1[C@@H]1C(=O)C=C3[C@]4(C)C=C(C#N)C(=O)C(C)(C)[C@@H]4CC[C@@]3(C)[C@]1(C)CC2`, the values for the fold change in assay [1] (setting [3]) and in assay [1] (setting [4]) were 0.818 (inactive) and 0.469, respectively. Further, the results for the cell count in assay [1] (setting [5]) and in assay [1] (setting [6]) were 308 and 376, respectively. The z-score in assay [2] (setting [7]) is -0.649 (inactive); in assay [2] (setting [8]), -3.82.

In the case of `CC1OC(OC2C(Oc3cc(O)c4c(c3)OC(c3ccc(O)cc3)CC4=O)OC(CO)C(O)C2O)C(O)C(O)C1O` (stereo not drawn), the fold change was 1 (inactive) in assay [1] (setting [3]) and 0.741 in assay [1] (setting [4]). Besides, the values for the cell count in assay [1] (setting [5]) and in assay [1] (setting [6]) were 8310 and 8300, respectively. In addition, the figures for the z-score in assay [2] (setting [7]) and in assay [2] (setting [8]) were -0.421 (inactive) and -0.0851, respectively.

As for `Cc1cc(C)nc(NS(=O)(=O)c2ccc(NC(=S)NC(=O)COc3ccc(Br)cc3Cl)cc2)n1`, the figures for the fold change in assay [1] (setting [3]) and in assay [1] (setting [4]) were 0.955 (inactive) and 1.42, respectively. For the same compound, the cell count in assay [1] (setting [5]) was found to be 7550; in assay [1] (setting [6]), 7900. Moreover, the z-score was -0.302 (inactive) in assay [2] (setting [7]) and -3.08 in assay [2] (setting [8]).

`CCCCCCCCCCCCCCCC(=O)OC1C(SC)OC(C(NC(=O)C2CC(CCC)CN2C)C(C)Cl)C(O)C1O` (stereo not drawn): the fold change in assay [1] (setting [3]) was 0.883 (inactive); in assay [1] (setting [4]) it was 0.558. Moreover, the cell count in assay [1] (setting [5]) is 9240; in assay [1] (setting [6]) it was 10500. Also, the z-score in assay [2] (setting [7]) is -0.438 (inactive); in assay [2] (setting [8]) it was -0.237.

With `COC(=O)NC(C(=O)N1CCCC1c1ncc(-c2ccc(-c3ccc(-c4cnc(C5CCCN5C(=O)C(NC(=O)OC)C(C)C)[nH]4)cc3)cc2)[nH]1)C(C)C` (stereo not drawn), the figures for the fold change in assay [1] (setting [3]) and in assay [1] (setting [4]) were 0.912 (inactive) and 0.711, respectively. The cell count in assay [1] (setting [5]) was 6220; in assay [1] (setting [6]), 6830. Besides, the z-score in assay [2] (setting [7]) was 1.19 (inactive); in assay [2] (setting [8]), 0.581.

Source of the values: PubChem BioAssay.
